# Inconclusive results are not listed. A call without a number means that no potency is given here. Activity calls are given as the source filed them. Calls come from the whole dose curve; as a rule, active = well fitted cell-killing curve with a large enough effect; inconclusive = small, poorly fitted or top-dose-only effect; inactive = flat fitted curve, though single readings scatter.
# Test: Identifying Small Molecule Inhibitors of Pancreatic Cancer Stem Cells (SN12C, Adherent) (AID 1259358);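 note: cell survival measured after 48 h of compound exposure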
# Conditions: viability/growth inhibition; series mostly up to 46.1 µM
# Text: Progenitor-like cancer cells, often referred to as cancer stem cells (CSC), are believed to be the drivers of therapeutic resistance and rapid recurrence. CSCs are postulated to reside in specific niches characterized by low oxygen tension, limited nutrient supply, and high redox load. Selectively targeting CSC, alone or in combination with cytotoxic agents, as a means to produce durable remissions is an appealing concept. Modeling these cells in in vitro setting is an important step in finding new therapies and/or targets. Multiple reports highlight that forcing cells in culture into 3-dimensionaly architectures (spheroids) re-establishes key progenitor-like transcriptional signatures. Pancreatic cancer is among the diseases with the most dismal outlook which is driven, largely, by recurance following front-line therapies. […] In hopes of deriving new insight into the targeting of these pancreatic CSCs we examined three established pancreatic cancer cell lines in cytotoxicity assays versus a collection of approved and investigational drugs. Importantly, we screened these lines as traditional monolayer (2D) and spheroid (3D) formats to gain an appreciation of agents with differential activity.
# Multicellular tumor spheroids from Panc1, MiaPaCa-2, and the primary low-passage tissue culture line SB.06 were seeded in stem cell media (SCM) in nonadherent 6-well plates coated with hydrogel (Corning Life Sciences, Chelmsford, Mass) and pancreatic spheres generated for 14 days before screening. Cells were seeded into 1536-well solid-bottom white tissue culture treated Greiner Bio One Plates (789173-F) using a MultiDrop Combi (Thermofisher Scientific) dispenser and a small sterile cassette. One column was media alone to be used as a :"no cells" control. The plates were then covered with sterilized stainless steel gasketed lids from Kalypsys. After allowing cells to attach for 4 hours, 23 nL of test compound or control (negative control DMSO and positive control 9.2 uM Bortezomib-final) were added from a 1536-well polypropylene compound source plate to each well using a 1536 head pin tool from Kalypsys. Cells were then incubated for 48 hours at 37C, 95% relative humidity and 5% CO2. After 48 hours, plates were removed from the incubator and 3 uL of CellTiter-Glo (Promega) was added using an Aurora Flying Reagent Dispenser Bioraptor. Plates were incubated at room temperature for 10 minutes prior to reading the luminescence on the Viewlux (PerkinElmer). The relative luciferase units are used to calculate the percent activity using the activity of DMSO in the cells and no cells columns for normalization of no inhibition and full inhibition respectively.
# Potency is the fitted concentration of half-maximal effect.
row,SMILES,Potency
1,O=C(O)Cc1cccc(OCCCN(Cc2cccc(C(F)(F)F)c2Cl)CC(c2ccccc2)c2ccccc2)c1,inactive
2,Cc1cc2c(cc1C1(c3ccc(C(=O)O)cn3)CC1)C(C)(C)CCC2(C)C,inactive
3,CN(C)CCCNC(=O)c1ccc(-c2cc(O)c3ncccc3c2)cc1,inactive
4,CCC(=O)N1CCN(c2ccc(-n3c(=O)ccc4cnc5ccc(-c6cnc7ccccc7c6)cc5c43)cc2C(F)(F)F)CC1,0.0372 µM (active)
5,COc1cc2nccc(Oc3ccc(NC(=O)Nc4cc(C)on4)c(Cl)c3)c2cc1OC,16.6 µM (active)
6,COc1nc(C)cnc1NS(=O)(=O)c1cccnc1-c1ccc(-c2nnco2)cc1,inactive
7,CC(O)=C(C#N)C(=O)Nc1ccc(C(F)(F)F)cc1,inactive
8,CCCCc1ccc(NS(=O)(=O)c2ccc(C)c(C(=O)N3CCN(c4cccc(C)c4C)CC3)c2)cc1,inactive
9,CCOC(=O)[C@@H](N)CCC(=O)N[C@@H](CSCc1ccccc1)C(=O)N[C@@H](C(=O)OCC)c1ccccc1,inactive
10,CCC=CC[C@H]1C(=O)CC[C@@H]1CC(=O)OC,inactive
11,Cn1cc(-c2ccc3nnc(Sc4ccc5ncccc5c4)n3n2)cn1,inactive
12,COC(=O)Nc1ccc(-c2nc(N3CCOCC3)c3cnn(C4CCN(C(=O)OC)CC4)c3n2)cc1,0.264 µM (active)
13,CC(=O)NCCC(=O)N[C@@H](CCC(N)=O)C(=O)N[C@@H](CO)C(=O)N[C@@H](CCC(N)=O)C(=O)N[C@@H](CCC(N)=O)C(=O)N[C@H](C(=O)N[C@@H](Cc1ccccc1)C(=O)N[C@]1(C)CCCCCCC=CCCC[C@@](C)(C(=O)N[C@@H](CCC(N)=O)C(=O)N[C@@H](CC(N)=O)C(N)=O)NC(=O)[C@H](CC(C)C)NC(=O)[C@H](CC(C)C)NC(=O)[C@@H](CCCNC(=N)N)NC(=O)[C@H](Cc2c[nH]c3ccccc23)NC(=O)[C@H](CC(C)C)NC(=O)[C@H](CC(N)=O)NC1=O)[C@H](C)O,inactive
14,COc1cc2c(cc1OC)CC(=O)N(CCCN(C)C[C@H]1Cc3cc(OC)c(OC)cc31)CC2,inactive
15,COc1cccc(OC)c1-c1cc(C(=O)NC2(C(=O)O)C3CC4CC(C3)CC2C4)nn1-c1ccnc2cc(Cl)ccc12 (stereo not given),inactive
16,Nc1ccc(-c2ccc3ncc4ccc(=O)n(-c5cccc(C(F)(F)F)c5)c4c3c2)cn1,inactive
17,Cc1c(C(=O)Nc2ccc(N3C[C@@H](C)O[C@@H](C)C3)nc2)cccc1-c1ccc(OC(F)(F)F)cc1,inactive
18,CN1C(=O)C(Cc2c[nH]c3ccccc23)NC1=S (stereo not given),inactive
19,O=C(O)c1ccc(O)c2ncc(N3CCOCC3)cc12,inactive
20,CCNC(=O)c1noc(-c2cc(C(C)C)c(O)cc2O)c1-c1ccc(CN2CCOCC2)cc1,0.0105 µM (active)
21,CNC(=O)c1cc(COc2nnc(Nc3ccc(Cl)cc3)c3ccoc23)ccn1,inactive
22,C[C@@H](O[C@H]1OCCN(Cc2n[nH]c(=O)[nH]2)[C@@H]1c1ccc(F)cc1)c1cc(C(F)(F)F)cc(C(F)(F)F)c1,18.7 µM (active)
23,Cc1ccc(NC(=O)c2ccc(CN3CCN(C)CC3)cc2)cc1Nc1nc(-c2cccnc2)cs1,inactive
24,NC(=O)c1ccc(N(C(N)=O)c2c(F)cccc2F)nc1-c1ccc(F)cc1F,inactive
25,O=C1C(CCC(O)c2ccc(F)cc2)C(c2ccc(O)cc2)N1c1ccc(F)cc1 (stereo not given),inactive
26,Cc1cccc(Nc2nc(N[C@@H]3CCCC[C@H]3N)ncc2C(N)=O)c1,18.7 µM (active)
27,CCCCOCCOc1nc(-c2ccc(C(=O)O)c(F)c2)sc1C,inactive
28,OCCn1cc(-c2ccc3c(c2)CCC3=NO)c(-c2ccncc2)n1,inactive
29,O=C(Nc1cccc(Cl)c1)Nc1ncc(CCNc2ncnc3ccsc23)s1,inactive
30,Cc1nn(Cc2ccccc2Cl)c(C)c1CN(C)CC(O)COc1ccc(Cl)cc1 (stereo not given),inactive

# — PubChem BioAssay (NCATS)
